The results in this text go back to PubChem BioAssay (EPA / NIEHS).

For orientation: AC50 means the concentration at which the activity in the assay is half-maximal.

Structures are written as SMILES. Several values for one entry are separate records, joined by “and”; a condition that tells them apart may be missing. Equal entries are not always repeated. Some compounds were tested as several samples or in several runs, with calls that do not always agree. Activity calls are given as the source filed them. How the source made its calls: active means hit-call score of the fitted dose curve at least 0.9, where 1 is the maximum; inactive means score below 0.9.

Read-out in test [1]: Monocyte Chemoattractant Protein-1 (MCP1), CCL2 (gene 6347)
Put plainly: BSK_LPS_MCP1: BioMAP Diversity Plus: LPS Assay for Monocyte Chemoattractant Protein-1 (MCP1) Biomarker Activity (AID 2283081). The following applies: primary human HUVEC with PBMC; actives raise or lower the signal. A digest of the protocol:
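HUVEC plus PBMC co-culture (human primary cells, LPS system) exposed to test chemical for 24 h; MCP-1 measured by ELISA. Bidirectional curve fitting against DMSO baseline; parallel SRB total-protein staining flags overt cytotoxicity.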

Test [2] can be described thus: BSK_LPS_PGE2: BioMAP Diversity Plus: LPS Assay for Prostaglandin E2 (PGE2) Biomarker Activity (AID 2283082). The following applies: primary human HUVEC with PBMC; actives raise or lower the signal. A digest of the protocol:
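Endpoint derived from bidirectional curve fitting versus DMSO of ELISA-measured PGE2 in LPS-stimulated human primary vascular co-culture (HUVEC with PBMC) harvested at 24 h.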

Read-out in test [3]: Macrophage colony-stimulating factor (MCSF), CSF1 (gene 1435)
Put plainly: BSK_LPS_MCSF: BioMAP Diversity Plus: LPS Assay for Macrophage colony-stimulating factor (MCSF) Biomarker Activity (AID 2283083). Conditions: primary human HUVEC with PBMC; actives raise or lower the signal. A digest of the protocol:
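Human umbilical vein endothelial cells co-cultured with peripheral blood mononuclear cells were exposed to compound for 24 h. M-CSF levels were measured by ELISA, and bidirectional curve fitting used DMSO as the negative control and baseline.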

Read-out in test [4]: Tissue Factor, F3 (gene 2152)
Put plainly: BSK_LPS_TissueFactor: BioMAP Diversity Plus: LPS Assay for Tissue Factor Biomarker Activity (AID 2283084). The following applies: primary human HUVEC with PBMC; actives raise or lower the signal. The gist of the method:
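Human umbilical vein endothelial cells co-cultured with peripheral blood mononuclear cells were dosed and stimulated with LPS. Cell-surface CD142 was quantified by ELISA at 24 h. Activity was fitted bidirectionally against DMSO baseline.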

Read-out in test [5]: Tumor necrosis factor (Homo sapiens) (UniProt P01375)
Put plainly: BSK_LPS_TNFa: BioMAP Diversity Plus: LPS Assay for Tumour Necrosis Factor alpha (TNFa) Biomarker Activity (AID 2283085). The following applies: primary human HUVEC with PBMC; actives raise or lower the signal. The gist of the method: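 Primary human vascular co-culture of HUVEC and PBMC; TNFa ELISA 24 h after treatment, analysed as increase or decrease relative to DMSO control.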

Read-out in test [6]: Vascular cell adhesion molecule 1 (VCAM1), VCAM1 (gene 7412)
Put plainly: BSK_LPS_VCAM1: BioMAP Diversity Plus: LPS Assay for Vascular cell adhesion molecule 1 (VCAM1) Biomarker Activity (AID 2283086). The following applies: primary human HUVEC with PBMC; actives raise or lower the signal. A digest of the protocol:
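Primary human vascular co-culture (umbilical vein endothelium plus PBMC) stimulated with LPS received chemical; 24 h later VCAM-1 was read by ELISA. Overt cytotoxicity was assessed by sulforhodamine B staining of parallel cultures at the same time point.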

Read-out in the next test: CD40, CD40 (gene 958)
Put plainly: BSK_SAg_CD40: BioMAP Diversity Plus: SAg Assay for CD40 Biomarker Activity (AID 2283088). Conditions: primary human HUVEC with PBMC; actives raise or lower the signal. The gist of the method: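 Human umbilical vein endothelial cells co-cultured with PBMC; CD40 levels measured by ELISA with fluorescence read-out 24 h after chemical dosing. Gain or loss of signal fitted bidirectionally against DMSO baseline.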

Read-out in another test: CD69, CD69 (gene 969)
Put plainly: BSK_SAg_CD69: BioMAP Diversity Plus: SAg Assay for CD69 Biomarker Activity (AID 2283089). The following applies: primary human HUVEC with PBMC; actives raise or lower the signal. A digest of the protocol: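 Values derive from bidirectional fitting relative to DMSO vehicle. Cells: umbilical vein endothelium plus peripheral blood mononuclear cells, treated 24 h before fluorescent ELISA for CD69.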

Read-out in test [7]: Monocyte Chemoattractant Protein-1 (MCP1), CCL2 (gene 6347)
Put plainly: BSK_SAg_MCP1: BioMAP Diversity Plus: SAg Assay for Monocyte Chemoattractant Protein-1 (MCP1) Biomarker Activity (AID 2283090). Conditions: primary human HUVEC with PBMC; actives raise or lower the signal. The gist of the method: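 MCP-1 levels in the endothelial–PBMC SAg co-culture were quantified by ELISA at 24 h post-dosing; both increases and decreases versus DMSO scored. Cytotoxicity monitored by SRB total protein in parallel cultures.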

Read-out in test [8]: E-selectin (Homo sapiens) (UniProt P16581)
Put plainly: BSK_SAg_Eselectin: BioMAP Diversity Plus: SAg Assay for Eselectin Biomarker Activity (AID 2283091). The following applies: primary human HUVEC with PBMC; actives raise or lower the signal. A digest of the protocol:
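HUVEC co-cultured with PBMC, compound dosed then read at 24 h; E-selectin measured by ELISA. Activity fitted bidirectionally against DMSO as negative control and baseline.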

Read-out in test [9]: Monokine induced gamma interferon (MIG), CXCL9 (gene 4283)
Put plainly: BSK_SAg_MIG: BioMAP Diversity Plus: SAg Assay for Monokine induced gamma interferon (MIG) Biomarker Activity (AID 2283092). The following applies: primary human HUVEC with PBMC; actives raise or lower the signal. A digest of the protocol: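 Values reflect bidirectional fitting of ELISA-measured MIG against DMSO vehicle, taken 24 h after dosing of a co-culture of human umbilical vein endothelial cells and peripheral blood mononuclear cells.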

Test [10] is described as follows: BSK_SAg_PBMCCytotoxicity: PBMC Cytotoxicity Assessment in the BioMAP Diversity Plus: SAg Assay (AID 2283093).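 Further: PBMC viability measured as Alamar Blue reduction fluorescence at 546/580 nm; fitted both ways against DMSO so a hit may be loss or gain of signal.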 Conditions: primary human HUVEC with PBMC. A digest of the protocol:
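Human umbilical vein endothelial cells co-cultured with PBMC; PBMC (75,000/well) pre-treated with compound 1 h, then activated with SEB and TSST-1 (20 ng/mL final each) for 90 h. Alamar Blue added 6 h, fluorescence 546/580 nm; bidirectional fit versus DMSO.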

Read-out in test [11]: Interleukin-8 (IL8), CXCL8 (gene 3576)
Put plainly: BSK_SAg_IL8: BioMAP Diversity Plus: SAg Assay for Interleukin-8 (IL8) Biomarker Activity (AID 2283094). The following applies: primary human HUVEC with PBMC; actives raise or lower the signal. The gist of the method: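 In this co-culture of human umbilical vein endothelium with peripheral blood mononuclear cells, IL-8 is assayed by ELISA at 24 h. DMSO serves as baseline for bidirectional curve fitting.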

Test [12] can be described thus: BSK_SAg_Proliferation: Cell Proliferation Assessment in the BioMAP Diversity Plus: SAg Assay (AID 2283095).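 Further: relative cell number as total protein by SRB absorbance in sub-confluent culture.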 The following applies: primary human HUVEC with PBMC. A digest of the protocol: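 Readout is SRB-stained protein (560 nm) in a primary human HUVEC and PBMC co-culture; sub-confluent cultures are read at 96 h. Activity is fitted bidirectionally using DMSO as baseline.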

The nature of test [13]: BSK_SAg_SRB: Viability Assessment in the BioMAP Diversity Plus: SAg Assay (AID 2283096).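 Further: cells read one day after compound addition; hits may be either gain or loss of signal compared with DMSO.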 Conditions: primary human HUVEC with PBMC. A digest of the protocol: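 Endothelial/PBMC primary human co-culture; compound 24 h; fix 10% TCA, stain 0.1% SRB, A560; protein content as cytotoxicity proxy; bidirectional curve fit, DMSO = baseline.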

Tumor necrosis factor (Homo sapiens), sequence (P01375 whole entry, looked up): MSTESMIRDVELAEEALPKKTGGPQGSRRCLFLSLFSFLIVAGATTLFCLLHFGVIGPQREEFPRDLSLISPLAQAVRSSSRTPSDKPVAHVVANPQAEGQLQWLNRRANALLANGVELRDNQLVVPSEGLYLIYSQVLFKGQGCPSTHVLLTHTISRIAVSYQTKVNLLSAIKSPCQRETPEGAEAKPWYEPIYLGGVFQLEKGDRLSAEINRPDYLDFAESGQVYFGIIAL
E-selectin (Homo sapiens), sequence (P16581 whole entry, looked up): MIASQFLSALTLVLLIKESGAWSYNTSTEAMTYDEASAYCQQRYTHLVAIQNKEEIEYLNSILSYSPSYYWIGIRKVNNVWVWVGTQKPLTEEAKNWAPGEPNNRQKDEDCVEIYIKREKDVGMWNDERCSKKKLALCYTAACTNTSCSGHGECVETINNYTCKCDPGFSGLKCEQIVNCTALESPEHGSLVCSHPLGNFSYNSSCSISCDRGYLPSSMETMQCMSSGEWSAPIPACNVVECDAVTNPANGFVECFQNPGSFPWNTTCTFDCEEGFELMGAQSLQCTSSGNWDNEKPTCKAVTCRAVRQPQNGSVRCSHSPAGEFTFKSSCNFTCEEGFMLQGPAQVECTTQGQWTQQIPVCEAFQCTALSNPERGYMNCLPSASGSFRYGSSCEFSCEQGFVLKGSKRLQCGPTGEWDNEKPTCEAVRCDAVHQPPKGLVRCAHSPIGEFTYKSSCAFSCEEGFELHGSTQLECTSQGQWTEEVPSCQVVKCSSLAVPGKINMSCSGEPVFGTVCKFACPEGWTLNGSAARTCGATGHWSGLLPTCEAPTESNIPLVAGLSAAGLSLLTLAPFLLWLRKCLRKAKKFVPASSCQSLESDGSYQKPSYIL

Regarding `O=C(O)C(F)(F)C(F)(F)C(F)(F)C(F)(F)C(F)(F)C(F)(F)C(F)(F)C(F)(F)C(F)(F)C(F)(F)C(F)(F)C(F)(F)F`, the outcome in test [1] is “inactive”; in test [2] it was “inactive”; in test [4] it was “inactive”; in [5] it was “inactive”; in test [6], “inactive”; in the test with CD69, CD69 (gene 969), “inactive”. For the same compound, the outcome in [7], in test [8], in [9], in test [10], in test [11] and in test [12] was inactive. The outcome in [13] was inactive. In addition, the AC50 in test [3] was 20.4 µM (active) and 21.6 µM (active); in the test with CD40, CD40 (gene 958), 21.1 µM (active) and 16.7 µM (active).
Regarding `CC(CCl)OP(=O)(OC(C)CCl)OC(C)CCl` (stereo unspecified), the outcome in test [1], in [2], in test [3], in [4], in test [5] and in [6] was inactive. Besides, the outcome in the test with CD40, CD40 (gene 958) was “inactive”; with CD69, CD69 (gene 969), “inactive”; in [7], “inactive”; in test [8], “inactive”; in test [9], “inactive”; in test [10], “inactive”. In addition, the result in test [11], in test [12] and in [13] was inactive.
On to `O=C(O)C(F)(F)C(F)(F)C(F)(F)F`, for which the result in [1], in [2], in [3], in test [4], in test [5] and in test [6] was inactive. Also, the outcome is “inactive” with CD40, CD40 (gene 958); “inactive” with CD69, CD69 (gene 969); “inactive” in test [7]; “inactive” in [8]; “inactive” in test [9]; “inactive” in test [10]. Also, the outcome in [11], in test [12] and in test [13] was inactive.
Consider `NC(=O)C(F)(F)C(F)(F)C(F)(F)C(F)(F)F`, for which the outcome in test [1], in test [2], in [3], in test [4], in test [5] and in [6] was inactive. Moreover, the outcome is “inactive” with CD40, CD40 (gene 958); “inactive” with CD69, CD69 (gene 969); “inactive” in test [7]; “inactive” in [8]; “inactive” in test [9]; “inactive” in test [10]. Also, the result in test [11], in test [12] and in test [13] was inactive. In addition, the AC50 in [12] was 30 µM (active).
For the compound `O=C(O)C(F)(F)C(F)(F)OC(F)(F)F`, the outcome in test [1], in test [2], in test [3], in test [4], in test [5] and in test [6] was inactive. The outcome with CD40, CD40 (gene 958) was “inactive”; with CD69, CD69 (gene 969) it was “inactive”; in test [7], “inactive”; in test [8] it was “inactive”; in [9], “inactive”; in test [10], “inactive”. The outcome in test [11], in test [12] and in test [13] was inactive.
Take `OCC(F)(F)C(F)(F)C(F)(F)C(F)(F)C(F)(F)C(F)F`: the outcome in test [1], in test [2], in test [3], in [4], in [5] and in test [6] was inactive. Also, the outcome in the test with CD40, CD40 (gene 958) was “inactive”; in the test with CD69, CD69 (gene 969) it was “inactive”; in test [7], “inactive”; in [8] it was “inactive”; in [9], “inactive”; in test [10] it was “inactive”. In addition, the result in test [11], in [12] and in test [13] was inactive.
